We go through 40 molecules from PubChem BioAssay (Tox21).

Values joined by “and” are separate entries in the source; they are usually repeats but may differ in a detail not shown here. Equal values may be shown once. Inconclusive results are not listed. Entries that show only a call come without a potency. Some structures have more than one record in an assay (separate samples or runs), and their calls can disagree. Active and inactive are the calls of the source. Calls come from the whole dose curve.
Potency is the fitted concentration of half-maximal effect.

The assay is described as follows: qHTS assay for small molecule agonists of the p53 signaling pathway - cell viability (AID 651633). Note: nearly all actives have a fitted effect of over 30% in size. As to conditions: p53RE-bla HCT-116 viability, ATP luminescence, 16 h; series mostly up to 83.3 µM. An excerpt:
National Center for Advancing Translational Sciences [NCATS]
NIH Chemical Genomics Center [NCGC]
U.S. Environmental Protection Agency [EPA]
National Institutes of Environmental Health Sciences [NIEHS]
National Toxicology Program [NTP]
U.S. Food and Drug Administration [FDA]
p53, a tumor suppressor protein, is activated following cellular insult, including DNA damage and other cellular stresses. The activation of p53 regulates cell fate by inducing DNA repair, cell cycle arrest, apoptosis, or cellular senescence. The activation of p53, therefore, is a good indicator of DNA damage and other cellular stresses. […] The activation of the reporter gene under culture conditions can be detected by fluorescence intensity. This cell line was used to screen the Tox21 compound library in a 1536-well plate format and to identify agonists that activate the p53 signaling pathway.
Tox21 Assay Protocol Summary:
The p53RE-bla cells were dispensed at 4,000 cells/5 ul/well in 1536-well black wall/clear bottom plates using a Multidrop dispenser. After the assay plates were incubated at a 37 C/5% CO2 incubator for 5 hours, 23 nL of compounds dissolved in DMSO, positive controls or DMSO only was transferred to the assay plate by a pin tool. The plates were incubated at 37 C for 16 hours. After 1 uL of LiveBLAzerTM B/G FRET substrate was added using a Flying Reagent Dispenser, the plates were incubated at room temperature for 2 hours, and fluorescence intensity was measured by an Envision plate reader.
For cell viability readout that measures cytotoxicity, 4 ul/well of CellTiter-Glo reagent was added into the assay plates using a Flying Reagent Dispenser. After 30 min incubation at room temperature, the luminescence intensity in the plates was measured using a ViewLux plate reader.
A general note: Quantitative high-throughput screening tests each substance at several concentrations.
`CC(=O)Nc1ccccc1C`: the Potency entry is “inactive”.
Regarding `Cc1cnc(C)c(C)n1`, the Potency entry is “inactive”.
Take `CCOc1cc(N)c(Cl)cc1C(=O)NCC1CN(Cc2ccc(F)cc2)CCO1` (stereo not given): the Potency result is “inactive”.
As to `N#C/C(=C1/SC[C@@H](c2ccc(Cl)cc2Cl)S1)n1ccnc1`, the Potency result was “inactive”.
For `N#C/C(=C1\SCC(c2ccccc2Cl)S1)n1ccnc1` (stereo not given), the Potency result is “inactive”.
Turning to `O=c1[nH]c2ccc(S(=O)CCN3CCC(Cc4ccc(F)cc4)CC3)cc2o1` (stereo not given), the Potency entry is “inactive”.
Consider `CC(=O)[C@H]1CC[C@H]2[C@@H]3C[C@H](C)C4=CC(=O)CC[C@]4(C)[C@H]3[C@@H](O)C[C@]12C`, for which the Potency result is “inactive”.
Consider `CC(C)C(OC(=O)c1ccccc1)C(C)(C)COC(=O)c1ccccc1` (stereo not given), for which the Potency entry was “inactive”.
Take `CC(C)CCCCCCOC(=O)CCCCC(=O)OCCCCCCC(C)C`: the Potency result was “inactive”.
With `CC1(C)C(=O)N(Br)C(=O)N1Cl`, the Potency result was “inactive”.
With `Cc1oncc1C(=O)Nc1ccc(C(F)(F)F)cc1`, the Potency entry was “inactive”.
Turning to `CC(C)(C)C(=O)O`, the Potency entry is “inactive”.
The entry for `COc1cc2[nH]c(=O)[nH]c(=O)c2cc1OC` is “inactive”; for `Cc1ccc(/C=N/n2c(-c3ccccc3)csc2=S)cc1` it is “inactive”; for `CC1=C(C=O)C(C)(C)CCC1` it is “inactive”.
For the molecule `Cc1cc(O)c(C(C)C)cc1Cl`, the Potency entry was “inactive and 54.5 µM (active)”.
Turning to `Cc1nc2ccccc2s1`, the Potency entry was “inactive”.
Turning to `CN1CCN(c2c(F)cc3c(=O)c(C(=O)O)cn4c3c2OCN4C)CC1`, the Potency result is “inactive”.
For `O=C(Nc1ccc([N+](=O)[O-])cc1)Nc1ccc([N+](=O)[O-])cc1`, the Potency result was “inactive”.
Consider `CCC(C)(O)CCC=C(C)C` (stereo not given), for which the Potency entry is “inactive”.
Turning to `CCCCC(CC)C(=O)OCCOCCOCCOCCOC(=O)C(CC)CCCC` (stereo not given), the Potency entry is “inactive”.
Next, `Brc1cc(-c2ccc(Br)c(Br)c2Br)cc(Br)c1Br`: “inactive”; `CCCCCCCCCCCC(=O)[O][Sn]([CH2]CCC)([CH2]CCC)[O]C(=O)CCCCCCCCCCC`: “inactive”.
As to `C=CC(=O)NCOCC(C)C`, the Potency result is “inactive”.
As to `CCC(C(=O)OCCOCCN(CC)CC)c1ccccc1` (stereo not given), the Potency entry is “inactive”.
As to `CC(C)(C)C(=O)C(Oc1ccc(Cl)cc1)n1ccnc1` (stereo not given), the Potency result was “inactive”.
For the molecule `CNC(=S)NC`, the Potency entry was “inactive”.
As to `CCn1nc(C)c2c1C(=O)NCC(c1ccc(O)cc1)=N2`, the Potency result was “inactive”.
The entry for `C/C=C/C=C/CCCCCCCO` is “inactive”.
Next, `CC(=O)Oc1ccc(C(=C2CCCCC2)c2ccc(OC(C)=O)cc2)cc1`: “inactive”.
The entry for `O=C(CCCCCCCCC#CI)Oc1ccccc1` is “inactive”.
Take `NC(=O)Cn1c(=O)cc(CCN2CCN(c3nccc4sccc34)CC2)c2ccc(F)cc21`: the Potency result was “inactive”.
`NC(=O)Nc1ccc(Cl)c(Cl)c1`: the Potency result was “inactive”.
With `Cc1ccccc1N1C(=O)c2cc(S(N)(=O)=O)c(Cl)cc2NC1C` (stereo not given), the Potency result is “inactive”.
For `COc1cc2c(cc1OC)-c1cc(=Nc3c(C)cc(C)cc3C)n(C)c(=O)n1CC2`, the Potency was 29.8 µM (active).
For `O=C(CS)OCCOC(=O)CS`, the Potency result was “inactive”.
As for `O=C(O)c1cccc(O)c1`, the Potency entry was “inactive”.
As to `CCCOc1ccc(S(=O)(=O)N2CCN(CC)CC2)cc1-c1nc2c(CC)n(Cc3ccccn3)nc2c(=O)[nH]1`, the Potency result is “inactive”.
In the case of `CC1CN(c2cc3c(cc2F)c(=O)c(C(=O)O)cn3-c2ccc(F)cc2F)CCN1` (stereo not given), the Potency entry was “inactive”.
For the molecule `CC1=NN(c2ccc(C(=O)O)cc2)C(=O)C1`, the Potency result is “inactive”.
